Calls of active or inactive are those of the source.
Tests used:
Albumin (Bos taurus) = Albumin (Bos taurus) (UniProt P02769); assay: bovine serum albumin binders on microarray, profiling panel, artefact control for SMM control protein annotation, biochemical, small-molecule microarray, Alexa647 label, 635/667 nm fluorescence (AID 1118); details: BSA-A647 binding, fluorescence 635 nm, higher = more signal;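 also: score merges 667 nm emission intensity and signal-to-noise per printed compound spot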
Sequence of Albumin (Bos taurus) (P02769 whole entry, looked up): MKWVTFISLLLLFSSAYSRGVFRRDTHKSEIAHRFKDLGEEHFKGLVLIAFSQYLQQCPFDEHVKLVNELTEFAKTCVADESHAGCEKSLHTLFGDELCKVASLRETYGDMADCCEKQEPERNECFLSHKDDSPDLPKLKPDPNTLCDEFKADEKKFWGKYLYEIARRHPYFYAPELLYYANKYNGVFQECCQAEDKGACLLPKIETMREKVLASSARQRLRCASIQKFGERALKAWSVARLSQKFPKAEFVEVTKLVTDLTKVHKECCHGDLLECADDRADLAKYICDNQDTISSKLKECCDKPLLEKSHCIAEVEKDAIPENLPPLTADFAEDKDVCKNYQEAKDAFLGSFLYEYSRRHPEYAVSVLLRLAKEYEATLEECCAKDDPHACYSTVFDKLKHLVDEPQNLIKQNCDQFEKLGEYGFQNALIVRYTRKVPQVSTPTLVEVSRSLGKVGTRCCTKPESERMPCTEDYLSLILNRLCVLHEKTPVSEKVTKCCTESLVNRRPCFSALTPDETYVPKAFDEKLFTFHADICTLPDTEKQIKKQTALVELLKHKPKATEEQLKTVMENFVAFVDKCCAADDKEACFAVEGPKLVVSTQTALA

[1] = small-molecule microarray binders of probe aXIP, primary screen, biochemical, NeuroSMM set, 635/667 nm fluorescence (AID 1119); details: higher = more signal, called active from +8 up or from −8 down;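 also: probe is the protein aXip251-270 applied at 1 µg/mL to compound-printed slides; binding of probe to printed compounds measured as 667 nm fluorescence plus signal to noise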
[2] = small-molecule binders of probe aNOTCH3, primary screen, biochemical, small-molecule microarray, 635/667 nm fluorescence (AID 1120); details: higher = more signal;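 also: probe is a biotin-tagged antibody raised against NOTCH3 rather than NOTCH3 protein; score merges spot fluorescence near 667 nm with spot signal to noise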
[3] = small-molecule binders of probe aNOTCH2, primary screen, biochemical, small-molecule microarray, 635/667 nm fluorescence (AID 1121); details: higher = more signal;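 also: score merges feature fluorescence read at 667 nm with its signal to noise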
[4] = molecular target: Carbonic anhydrase 2 (Homo sapiens) (UniProt P00918); assay: CAII small-molecule binders, profiling panel, biochemical, small-molecule microarray, Alexa647-labelled CAII (AID 1122); details: CAII-A647 binding fluorescence, higher = more signal
[5] = COS7 lysate on small-molecule microarray, probe aHis, 635 nm (AID 1123); details: COS7 cell lysate, fluorescence, higher = more signal;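 also: z-score combines 667nm fluorescence intensity with signal-to-noise per printed compound spot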
[6] = compound binding in COS7 lysate, probe aLAP1, primary screen, cell lysate, small-molecule microarray (AID 1124); details: probe aLAP1, fluorescence, higher = more signal;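 also: lysate comes from COS7 cells expressing LAP1 and is applied at 0.3 µg/mL; score merges spot fluorescence near 667 nm with signal-to-noise over triplicate slides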
Sam68 (KHDRBS1) = assay: Sam68 small-molecule binders, primary screen, biochemical, small-molecule microarray, 635 nm fluorescence (AID 1125); details: small-molecule microarray binding, higher = more signal;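 also: score merges 667 nm channel intensity with signal to noise over triplicate slides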
[7] = system: Chordin-like protein 2 (CHRDL2); assay: CHRDL2 small-molecule binders, primary screen, biochemical, small-molecule microarray, 635 nm fluorescence (AID 1126); details: small-molecule microarray binding, fluorescence 635 nm; higher = more signal;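 also: printed compound slides probed with Chrdl2 protein at 4 µg/mL for 1 h at 4 C; score merges 667 nm emission intensity with signal to noise over three replicate slides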
[8] = molecular target: Concanavalin-A (Canavalia ensiformis) (UniProt P02866); assay: ConA small-molecule binders, primary screen, artefact control for SMM control protein annotation, biochemical, small-molecule microarray, Alexa647 label, 635 nm (AID 1127); details: ConA-A647 binding fluorescence, higher = more signal;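 also: z combines 667 nm emission intensity with signal-to-noise across three replicate slides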
Sequence of Concanavalin-A (Canavalia ensiformis) (P02866 whole entry, looked up): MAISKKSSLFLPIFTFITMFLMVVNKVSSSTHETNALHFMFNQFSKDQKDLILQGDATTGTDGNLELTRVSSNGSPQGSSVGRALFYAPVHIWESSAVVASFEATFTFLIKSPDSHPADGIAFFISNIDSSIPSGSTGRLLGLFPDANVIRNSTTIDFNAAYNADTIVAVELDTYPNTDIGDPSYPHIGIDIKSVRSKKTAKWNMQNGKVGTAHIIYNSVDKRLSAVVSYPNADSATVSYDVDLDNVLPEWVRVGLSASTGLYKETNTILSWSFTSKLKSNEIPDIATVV

[9] = anti-His antibody binders, primary screen, artefact control for SMM control protein annotation, biochemical, small-molecule microarray, 635 nm fluorescence (AID 1128); details: anti-His Alexa647 antibody binding, higher = more signal;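 also: score merges feature fluorescence with signal-to-noise for each printed compound spot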
[10] = system: Human papillomavirus type 1a E7 protein (residues 1-88); assay: HPV1a E7 small-molecule binders, primary screen, biochemical, small-molecule microarray, residues 1-88, 635 nm (AID 1129); details: small-molecule microarray binding, fluorescence 635 nm; higher = more signal
[11] = molecular target: Focal adhesion kinase 1 (Homo sapiens) (UniProt Q05397); assay: small-molecule microarray binders of FAK, primary screen, biochemical, 635/667 nm fluorescence, BSA, DTT (AID 1130); details: PTK2 binding, 635 nm fluorescence, higher = more signal;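 also: composite of spot emission at 667 nm and signal to noise over triplicate slides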
Sequence of Focal adhesion kinase 1 (Homo sapiens) (Q05397 whole entry, looked up): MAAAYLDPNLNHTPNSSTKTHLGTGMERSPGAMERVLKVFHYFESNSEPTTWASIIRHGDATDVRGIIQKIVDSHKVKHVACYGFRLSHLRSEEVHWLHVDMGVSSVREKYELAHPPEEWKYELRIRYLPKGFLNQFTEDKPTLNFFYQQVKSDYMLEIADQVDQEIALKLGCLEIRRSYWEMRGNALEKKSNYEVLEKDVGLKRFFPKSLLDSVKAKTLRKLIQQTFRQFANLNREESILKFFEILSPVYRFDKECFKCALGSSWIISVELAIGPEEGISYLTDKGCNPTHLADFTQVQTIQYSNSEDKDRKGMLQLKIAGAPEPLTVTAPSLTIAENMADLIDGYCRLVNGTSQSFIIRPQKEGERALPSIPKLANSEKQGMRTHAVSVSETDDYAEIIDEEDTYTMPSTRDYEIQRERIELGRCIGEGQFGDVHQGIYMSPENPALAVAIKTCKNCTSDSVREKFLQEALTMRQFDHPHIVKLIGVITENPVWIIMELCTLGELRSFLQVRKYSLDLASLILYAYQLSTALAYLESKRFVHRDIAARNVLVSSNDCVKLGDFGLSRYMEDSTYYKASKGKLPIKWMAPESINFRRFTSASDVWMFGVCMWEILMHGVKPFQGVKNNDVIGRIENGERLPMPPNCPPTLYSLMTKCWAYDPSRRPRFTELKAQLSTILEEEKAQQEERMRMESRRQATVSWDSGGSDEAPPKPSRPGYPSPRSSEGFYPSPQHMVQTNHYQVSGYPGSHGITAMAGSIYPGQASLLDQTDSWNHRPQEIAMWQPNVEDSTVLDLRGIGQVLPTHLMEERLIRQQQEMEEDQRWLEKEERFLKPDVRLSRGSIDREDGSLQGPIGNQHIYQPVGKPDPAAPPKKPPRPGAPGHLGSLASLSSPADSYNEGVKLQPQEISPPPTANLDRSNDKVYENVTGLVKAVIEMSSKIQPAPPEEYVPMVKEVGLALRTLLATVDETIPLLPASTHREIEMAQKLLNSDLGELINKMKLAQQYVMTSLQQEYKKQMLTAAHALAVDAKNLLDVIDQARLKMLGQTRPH

[12] = system: Fibrinogen (Alexa647-labelled); assay: fibrinogen binders on compound microarrays, profiling panel, artefact control for SMM control-protein annotation, biochemical, small-molecule microarray, 635/667 nm fluorescence (AID 1131); details: fibrinogen-A647 binding fluorescence, higher = more signal;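 also: z-score merges 667 nm fluorescence with per-spot signal-to-noise over triplicate slides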
[13] = molecular target: Follistatin (Homo sapiens) (UniProt P19883); assay: follistatin binders on small-molecule microarrays, primary screen, biochemical, small-molecule microarray, 635/667 nm fluorescence (AID 1132); details: FST binding, 635 nm fluorescence, higher = more signal
Sequence of Follistatin (Homo sapiens) (P19883 whole entry, looked up): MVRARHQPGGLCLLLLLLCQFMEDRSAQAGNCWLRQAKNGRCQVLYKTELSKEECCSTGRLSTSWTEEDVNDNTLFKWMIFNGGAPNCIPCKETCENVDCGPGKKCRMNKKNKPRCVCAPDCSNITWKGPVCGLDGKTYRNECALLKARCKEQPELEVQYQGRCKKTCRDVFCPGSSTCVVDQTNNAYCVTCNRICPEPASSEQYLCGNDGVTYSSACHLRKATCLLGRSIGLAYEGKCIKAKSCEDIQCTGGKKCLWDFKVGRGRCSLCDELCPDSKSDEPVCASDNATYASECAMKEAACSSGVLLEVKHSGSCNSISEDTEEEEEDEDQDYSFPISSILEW

[14] = molecular target: Fibroblast growth factor 2 (Homo sapiens) (UniProt P09038); assay: FGF2 binders on small-molecule microarrays, primary screen, biochemical, small-molecule microarray, 635/667 nm fluorescence (AID 1133); details: small-molecule microarray binding, FGF2, fluorescence 635/667; higher = more signal
Sequence of Fibroblast growth factor 2 (Homo sapiens) (P09038 whole entry, looked up): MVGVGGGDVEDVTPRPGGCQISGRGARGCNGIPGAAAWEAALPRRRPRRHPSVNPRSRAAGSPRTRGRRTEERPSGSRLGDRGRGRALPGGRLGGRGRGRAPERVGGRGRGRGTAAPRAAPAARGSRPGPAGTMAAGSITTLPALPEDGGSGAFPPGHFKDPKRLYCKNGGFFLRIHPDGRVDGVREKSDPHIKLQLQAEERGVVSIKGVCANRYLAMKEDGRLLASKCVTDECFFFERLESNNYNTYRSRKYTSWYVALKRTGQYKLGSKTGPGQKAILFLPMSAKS

[15] = mitochondrial membrane potential change in A549 cells, profiling panel, cell-based, JC-1 fluorescence, basal, 24 h, 100 nL (AID 1138); details: higher = more signal;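 also: A549 lung adenocarcinoma cells under basal conditions with no added stimulus; test concentration not given here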
Lefty1 = Lefty1 binders on small-molecule microarrays, primary screen, biochemical, small-molecule microarray, 635/667 nm fluorescence (AID 1139); details: small-molecule microarray binding, fluorescence 635/667; higher = more signal
[16] = system: wheat germ agglutinin (Triticum aestivum), Alexa647-labelled; assay: wheat germ agglutinin binders on compound microarrays, profiling panel, artefact control for SMM control-protein annotation, biochemical, small-molecule microarray, 635/667 nm fluorescence (AID 1140); details: WGA-A647 binding, 635 nm fluorescence, higher = more signal;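 also: score merges 667 nm feature emission with signal to noise over triplicate slides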
[17] = molecular target: Luciferin 4-monooxygenase (Photinus pyralis) (UniProt P08659); assay: firefly luciferase enzyme inhibitors, primary screen, biochemical, luminescence, purified enzyme, 2006 set (AID 1141); details: SteadyGlo luminescence, 30 min, higher = more signal, called active from +8 up or from −8 down;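 also: cell-free assay with purified firefly luciferase at 100 ng per well in PBS; test concentration not given here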
Sequence of Luciferin 4-monooxygenase (Photinus pyralis) (P08659 whole entry, looked up): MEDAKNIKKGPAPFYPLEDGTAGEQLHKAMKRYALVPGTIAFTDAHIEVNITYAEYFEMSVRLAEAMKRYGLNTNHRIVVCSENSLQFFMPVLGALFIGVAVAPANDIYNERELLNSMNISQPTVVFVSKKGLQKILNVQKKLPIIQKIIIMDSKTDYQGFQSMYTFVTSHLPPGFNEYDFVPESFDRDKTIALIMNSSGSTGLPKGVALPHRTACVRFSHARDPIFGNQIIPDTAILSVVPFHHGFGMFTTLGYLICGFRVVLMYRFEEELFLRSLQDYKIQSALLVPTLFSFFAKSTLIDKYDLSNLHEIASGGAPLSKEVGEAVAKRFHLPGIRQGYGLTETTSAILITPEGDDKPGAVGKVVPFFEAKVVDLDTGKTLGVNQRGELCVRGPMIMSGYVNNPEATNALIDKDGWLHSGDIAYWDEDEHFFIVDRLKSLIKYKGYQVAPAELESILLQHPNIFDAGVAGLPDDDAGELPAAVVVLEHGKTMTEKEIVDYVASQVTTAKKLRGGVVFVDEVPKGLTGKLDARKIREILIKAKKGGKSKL

Structure (SMILES)	composite z-score (Albumin (Bos taurus))	composite Z-score [1]	composite z-score [2]	composite z-score [3]	composite z-score [4]	composite z-score [5]	composite z-score [6]	composite z-score (Sam68 (KHDRBS1))	composite z-score [7]	composite z-score [8]	composite z-score [9]	composite z-score [10]	composite z-score [11]	composite z-score [12]	composite z-score [13]	composite z-score [14]	z-score [15]	composite z-score (Lefty1)	composite z-score [16]	z-score [17]
CCC[C@@H]1C[C@@]1(CCC)[C@@H](NP(=O)(c1ccccc1)c1ccccc1)c1ccc(Cl)cc1	-0.811	-1.49 (inactive)	0.0306	-0.0166	-0.0589	0.772	0.38	0.179	0.603	-0.765	-0.649	-0.472	-0.371	-0.428	-0.216	-0.475	-1.22	-0.413	-0.619	1.71 (inactive)
CN(C)CCCNC(=O)[C@@H]1c2ccccc2C(=O)N(CC23CC4CC(CC(C4)C2)C3)[C@H]1c1ccc(CO)cc1	0.821	2.01 (inactive)	-0.001	-0.0984	0.344	2.62	2.1	1.3	0.452	1.18	2.44	1.27	0.0169	0.954	1.21	0.788	1.36	1.26	0.665	0.717 (inactive)
COC(=O)[C@@]1(Cc2ccccc2)[C@H]2c3cc(C(=O)N4CCCC4)[nH]c3C[C@H]2CN1C(=O)c1ccccc1	0.5	-0.37 (inactive)	0.0203	0.111	0.722	3.51	0.341	-1.81	-0.782	-1.15	0.886	-0.0205	1.24	0.664	-0.382	-0.757	0.709	-0.826	-0.129	1.18 (inactive)
CN1C2C=C(CCCO)C(C3C(=O)N(C(N)=O)C(=O)C32)C1c1cccs1 (stereo not given)	-0.435	-0.394 (inactive)	-0.179	0.61	0.409	0.924	-0.212	0.226	1.51	-0.0398	0.738	0.151	-0.111	-0.451	0.044	-0.22	-0.405	0.38	-0.303	-0.655 (inactive)
COc1ccc([Si](C)(C)[C@H]2[C@H](CCO)O[C@@]3(C(=O)N(Cc4cccc(N5CCCCC5=O)c4)c4ccccc43)[C@@H]2C)cc1	0.378	0.299 (inactive)	-0.0984	-0.148	0.394	1.31	0.264	1.15	0.769	1.1	1.16	1.15	0.362	0.848	1.26	0.403	0.589	1.06	0.418	-1.34 (inactive)
C=C(CCCC)C(=O)CC[C@@H](OC(=O)c1ccccc1-c1ccccc1C(=O)O)c1cccc(OCCO)c1	-0.658	-0.263 (inactive)	-0.15	-0.154	0.728	0.361	0.742	0.986	1.22	-0.5	-0.0724	0.53	0.113	0.834	1.43	1.56	0.317	1.68	-0.0168	-2.33 (inactive)
COc1cc(CO)cc(I)c1O[C@H]1C=C(C(=O)NCCO)C[C@@H](N(Cc2ccc(F)cc2)C(=O)C2CCCO2)[C@@H]1O (stereo not given in full)	-0.53	-0.77 (inactive)	-0.154	-0.0781	-0.124	-0.248	-0.144	0.0803	0.325	-0.422	0.608	0.317	0.079	0.247	0.34	0.47	1.46	-0.0522	0.517	-0.951 (inactive)
COCCCNC(=O)[C@]1(CCC(=O)OC(C)(C)C)N=C(c2ccc(OCCCO)cc2)O[C@@H]1c1ccccc1	0.968	0.977 (inactive)	0.246	0.221	0.871	3.17	0.62	0.881	-0.0833	-0.354	3.52	1.26	0.807	0.272	1.21	-0.0959	0.229	-0.989	1.12	-0.127 (inactive)
O=C1NC(=O)C2C1C=CC(C(O)c1c(F)cccc1Cl)N2Nc1ccccn1 (stereo not given)	0.179	-0.527 (inactive)	-0.0009	0.0203	0.805	-0.42	1	0.0076	0.676	-0.453	0.582	0.257	0.202	0.776	0.477	0.731	0.52	-0.236	0.228	-0.194 (inactive)
CCOC(=O)C[C@H]1[C@H](OC(=O)c2ccc(C(=O)c3ccccc3)cc2)[C@@H](NC(=O)c2ccc3ccccc3c2)c2cc(OCCCO)ccc2N1C(=O)c1ccccc1	0.362	0.224 (inactive)	0.0893	0.127	0.197	1.26	0.8	1.32	-0.257	1.04	0.405	1.13	0.287	0.73	0.599	0.436	0.315	1.14	1.1	-0.204 (inactive)
CC1CC/C=C\[C@H]2OC34C=CCN(CCN5CCOCC5)C(=O)[C@H]3N(CCO)C(=O)[C@@H]4C2C(=O)O1 (stereo not given in full)	-0.0406	0.377 (inactive)	-0.22	-0.104	0.802	-0.265	0.973	-2.29	-1.02	-0.889	2.67	-0.959	-0.583	0.187	-0.361	-0.0989	-0.213	-0.887	-0.176	0.749 (inactive)
CCOC(=O)[C@H]1C/C=C/C[C@H](C(=O)OCC)C(=O)O[C@H]2[C@@H](OC)O[C@H](CO)[C@@H](OC(=O)Nc3ccc(OC)cc3)[C@@H]2OC1=O	0.441	0.937 (inactive)	0.292	0.0196	0.475	0.984	1.16	1.32	0.37	0.92	1.96	1.16	0.768	0.369	1.16	0.741	2.61	0.636	0.648	-2.06 (inactive)
COC(=O)Cn1c(C(=O)N2CCCC2)cc2c1C[C@H]1CN(C(=O)c3ccccc3)[C@@](Cc3ccc(F)cc3)(C(=O)OC)[C@@H]21	0.827	-0.14 (inactive)	-0.0888	-0.036	0.885	0.965	0.0395	-1.17	-0.451	-0.432	0.712	-0.25	0.386	-0.288	0.237	-0.438	1.39	-0.3	0.647	1.22 (inactive)
COCCOC(=O)N1C(=O)[C@@]2(c3cc(C#CC4(O)CCCCCC4)ccc31)[C@H](C(=O)N1CCCCCCC1)[C@H]1C(=O)O[C@H](c3ccccc3)[C@H](c3ccccc3)N1[C@@H]2c1ccc(OCCO)cc1	0.513	3.82 (inactive)	1.73	0.819	0.705	3.34	1.35	1.29	1.52	1.14	2.68	1.24	1.13	0.95	1.49	1.77	-1.18	1.7	1.09	-2.13 (inactive)
C=CCOC(=O)[C@H]1[C@@H]2C(=O)O[C@@H](c3ccccc3)[C@@H](c3ccccc3)N2[C@@H](c2ccc(OCCOC(=O)[C@H]3C[C@H]4C(=O)N[C@@H](Cc5ccccc5)C(=O)N4[C@H]3c3ccc(O)cc3)cc2)[C@]12C(=O)Nc1ccc(I)cc12	-0.175	0.341 (inactive)	0.189	-0.11	0.28	1.78	0.428	1.3	1.23	1.14	0.951	1.14	0.665	0.565	1.32	1.29	-0.395	1.69	0.958	-0.649 (inactive)
COC(=O)[C@@]1(Cc2ccccc2)[C@H]2c3cc(C(=O)N4CCCC4)n(C[C@H](O)CO)c3C[C@H]2CN1C(=O)c1ccccc1	0.659	-0.164 (inactive)	0.152	0.0837	0.907	1.79	0.288	0.18	-1.34	-0.311	1.39	0.926	1.62	-0.455	-0.326	-0.978	0.577	-0.554	1.18	1.22 (inactive)
O=C1OC[C@@H](c2ccccc2)N2CC(/C=C/c3ccccc3)=CC12 (stereo not given in full)	0.0154	0.142 (inactive)	-0.36	-0.189	0.453	-0.428	0.133	-1.57	-0.713	-0.044	-0.206	0.725	-0.542	-0.593	-1.29	-1.45	0.0121	-1.58	-0.408	0.0761 (inactive)
Cc1ccc(S[C@]2(C(=O)NCCN3CCOCC3)CC(=O)N(Cc3ccccc3C(F)(F)F)[C@@H]2c2ccc(CO)cc2I)cc1	0.274	0.139 (inactive)	-0.171	-0.131	0.371	0.702	0.23	0.397	-0.777	-0.278	0.771	-0.0269	0.167	-1.16	-0.562	-0.907	-0.695	-0.87	-0.194	0.622 (inactive)
COCCOC(=O)N1C(=O)[C@@]2(c3cc(C#CC4(O)CCCCCC4)ccc31)[C@H](c1ccccc1OCCO)N1[C@H](c3ccccc3)[C@H](c3ccccc3)OC(=O)[C@H]1[C@@H]2C(N)=O	-0.205	-0.02 (inactive)	0.0282	-0.0942	0.378	0.994	-0.394	1.31	0.476	1.15	1.47	1.18	0.639	0.872	1.41	1.51	-1.68	1.56	1.02	-0.927 (inactive)

From PubChem BioAssay
